# From the supplement of paper PMC6555819
# What was measured:
# Assay in all cases: PBM binding z-score (relative to random genomic background probes); higher = stronger binding; sequences stand for … in GC…GCGATTGACAGCGTAGAATGAAGG
# [1] = system: RARb homodimer (NR concentration 270 nM)
# How it was run: (§1)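 The probes on custom Agilent 4×180K protein-binding microarrays were double-stranded, with 34-nt variable regions bearing direct-repeat seeds, single-nucleotide variants, half-site ablations and random human genomic background sequences. Incubation lasted 1 h with ligand-free nuclear receptor dimers in PBS pH 7.4, 2% milk, 0.02% Triton X-100, 1 mM DTT, 0.2 mg/mL BSA and 0.4 mg/ml salmon testes DNA. Antibodies against each partner (one per run) detected bound dimers, and fluorescence scans were regression-normalized. Binding z-scores take the random background probes as reference.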
# [2] = system: RARg:RXRa (NR concentration 270 nM, RXRa partner concentration 90 nM)
# How it was run: as §1
# [3] = system: RARg homodimer (NR concentration 270 nM)
# How it was run: as §1
# [4] = system: RXRa DBDmut IVT, anti-RXR (DBD mutation: RXRa K156A/R161A, NR concentration 90 nM)
# How it was run: as §1
# [5] = system: RXRa homodimer (NR concentration 180 nM)
# How it was run: as §1
# [6] = system: THRa:RXRa (NR concentration 90 nM, RXRa partner concentration 90 nM)
# How it was run: as §1
# [7] = system: THRa homodimer (NR concentration 90 nM)
# How it was run: as §1
# [8] = system: VDR:RXRa (NR concentration 270 nM, RXRa partner concentration 90 nM)
# How it was run: as §1
# [9] = system: VDR homodimer (NR concentration 270 nM)
# How it was run: as §1
Sequence,PBM binding z-score [1],PBM binding z-score [2],PBM binding z-score [3],PBM binding z-score [4],PBM binding z-score [5],PBM binding z-score [6],PBM binding z-score [7],PBM binding z-score [8],PBM binding z-score [9]
ATATGTAGGTTAAGGGTCTTTCAGGTTGGTTCGC,1.78,1,0.853,0.724,1.96,1.54,1.44,1.79,1.64
ATCTCTAGGTAAAGAGAGTTCAGTGAATGCAAAT,1.55,0.963,1.18,1.12,0.653,1.56,-0.0506,3.33,3.67
TAGCCTAGGTCAGATCGGTCCAGTATACGCTATA,1.89,2.06,3.2,-0.21,1.2,2.97,0.0173,2.18,0.23
ATATGTAGGATACATCCGGGTCATTCAGGCTATG,2.18,1.58,1.43,0.223,1.95,2.99,1.95,3.21,2.23
TCTGCTAGGTCAACGATGGTCAGCTACTCTGCTA,3.48,4.25,5.24,0.833,2.64,3.04,0.776,1.68,-0.337
AGAATGAGATTAAGATCAGGGAAACAGAATACAT,-0.523,0.0579,0.312,-0.493,-0.0987,-0.0153,-0.567,-0.149,-0.0769
CTCGAAAGGTCGTGCTCAGGTGACTATACCAAAC,3.17,5.21,3.82,2.15,4.78,4.26,1.69,3.53,0.845
CTACCCAGGTGAACAAGGTCGTTGATTACTATTC,1.57,1.18,0.941,0.701,1.46,2.94,1.87,5.31,1.92
TCGAGTAGGTTACCAATGGTGCATTCAGCTTTCT,-0.0825,0.138,0.0849,0.244,0.365,-0.118,-0.617,0.228,-0.499
CGTCATAGTTCAAGGTAACGTAACAGAAAGCAGC,2.2,2.96,3.42,2.26,1.99,2.32,1.16,1.3,0.917
AATACAGGGTCATCATAGGCCAGAGTACGCACAG,3.57,5.66,5.42,3.54,6.89,4.39,1.78,5.14,3.46
ACAGACAGGTGATGAAGGTAGCTCAGGCTATCAT,-0.243,-0.0777,0.295,-0.263,0.147,0.294,-0.392,-0.287,-0.696
CCAGACAGGAGAGAAGGTAACTCAGCCTCGATTA,0.0999,-0.0304,0.0804,0.0336,0.0715,0.145,0.357,-0.312,0.0493
TCTCGGAGCACACGAAGGTCAGAGCTTTCCAGAG,2.66,2.84,1.83,-0.242,1.7,1.35,-0.853,0.634,-0.73
TATACAGGGTCAAAGGCCAGAGTGCGAATGTCGA,3.58,5.91,5,3.25,7.4,3.57,0.842,4.88,3.38
TCTATTAGTTGATTAGGGCAACCTAAACAGCGGA,0.947,0.824,0.799,0.995,0.669,0.862,0.4,0.744,0.145
CCTTACGGGTCGCTCCAGGTTATAGCATCGGAGT,1.07,0.907,1.08,0.0194,1.14,4.18,0.109,1.1,0.177
GATACAGGGTCAGCTAGAGTCCAGAGTATGGAAA,3.02,5.59,4.41,1.39,4.32,2.88,0.377,4.13,1.58
ATATGTAGCTTAGCTGGGGTCATTCAGACTAGGC,3.13,3.19,2.02,1.54,5.09,3.92,2.85,4.78,3.19
ATATGTAGGTTAAGGATCATTCAGGTTGGTTCGC,0.849,0.99,0.991,0.797,1.42,1.42,0.728,1.45,1.16
ACAGACAGGTGATGAAGTTAACTCAGGCTATCAT,0.22,-0.00666,0.328,-0.128,0.00488,1.38,-0.0538,0.117,0.197
CCGCGGAGGACAGAAGGTCAGAGCTGTCCGCTTT,3.51,3.69,3.56,0.479,2.27,2.17,-0.127,0.646,0.1
CCTTACGGGTCACCCCAGGTTATAGCATCGGAGT,3.53,5.05,4.77,0.177,5.34,5.16,1.21,4.91,1.41
ATGTCTAGGTAACAAGTTCAGTGAAAGAGAGGAC,1.85,1.29,1.35,0.903,0.727,1.56,0.576,2.14,2.23
